Test results taken from PubChem BioAssay AID1851 (National Center for Advancing Translational Sciences (NCATS), 2009).
“And” between values parts separate entries of the source, which are not always exact repeats. Equal entries are not always repeated. Hit rate of the full screen: of about 16,000 compounds, about 5,700 (36%) were called active. About 24% were inconclusive and are not listed. The list shows a part of the results. A number with no mark means an inactive call. The call rests on the fitted dose curve; in most records, active means well fitted curve in the direction sought with a large enough effect; inconclusive means small, poorly fitted or top-dose-only effect, or effect the other way; inactive means no such curve, though single readings can be large or run the other way.

Biological target: Cytochrome P450 1A2 (Homo sapiens) (UniProt P05177)
Sequence (P05177 whole entry, looked up): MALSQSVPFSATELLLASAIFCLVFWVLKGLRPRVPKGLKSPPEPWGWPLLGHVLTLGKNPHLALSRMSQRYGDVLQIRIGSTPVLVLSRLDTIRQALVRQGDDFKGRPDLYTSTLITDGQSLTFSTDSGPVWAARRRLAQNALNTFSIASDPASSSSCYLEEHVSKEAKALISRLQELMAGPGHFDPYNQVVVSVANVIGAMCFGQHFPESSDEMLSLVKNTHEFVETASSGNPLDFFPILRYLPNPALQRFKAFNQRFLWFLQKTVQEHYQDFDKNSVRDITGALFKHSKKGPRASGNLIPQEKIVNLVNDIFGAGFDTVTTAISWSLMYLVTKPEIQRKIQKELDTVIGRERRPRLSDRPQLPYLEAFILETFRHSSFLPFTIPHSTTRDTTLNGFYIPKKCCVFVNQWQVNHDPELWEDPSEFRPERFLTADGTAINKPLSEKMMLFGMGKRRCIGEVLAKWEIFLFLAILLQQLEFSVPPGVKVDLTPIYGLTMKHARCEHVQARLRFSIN
Experiment: Cytochrome panel assay with activity outcomes
Conditions: recombinant CYP, pro-luciferin dealkylation, luminescence, p450-cyp1a2; series mostly up to 57.1 µM; activity, negative = inhibition: at the top concentration
On the % scale 0 is the no-effect control and ±100 the full control effect.

Row | Compound | activity, negative = inhibition | AC50
1 | Cc1nc2cncnc2n(Cc2ccccc2)c1=O | – | 12.6 µM (active)
2 | O=C(NC(=S)Nc1ccc(Oc2ccc(Cl)cc2)cc1)c1ccccc1 | -26.7% | –
3 | O=[N+]([O-])c1cc(C(F)(F)F)ccc1NCCCCNS(=O)(=O)c1ccc2ccccc2c1 | -31.8% | –
4 | CSc1nc(N)c2ncn([C@@H]3O[C@@H](COP(=O)(O)OP(=O)(O)O)[C@@H](O)[C@H]3O)c2n1 | -5.39% | –
5 | COc1ccc(-n2cccc2C=O)cc1OC | – | 14.1 µM (active)
6 | O=C(O)C[C@H](Cc1ccccc1)C(=O)O | -4.07% [at 11.4 µM] | –
7 | Cc1cccc(NC(=S)c2nc3ccccc3s2)c1 | – | 1.12 µM (active)
8 | NC(=O)Nn1c(CCC(=O)O)ccc1-c1ccc(F)cc1 | 7.9% | –
9 | COc1ccc(CC(=O)Nc2ccc(-c3noc(-c4cccc(OC)c4)n3)cc2)cc1 | -14.6% | –
10 | COCC(=O)N1CCC[C@@]2(CCN(Cc3ccc(C#N)cc3)C2)C1 | 0.305% | –
11 | Cc1ccc(C(=O)NNC(=O)c2cc3cc4ccccc4nc3s2)cc1 | -24.8% | –
12 | COCCNc1ncnc2ccc(-c3cccc(NS(C)(=O)=O)c3)cc12 | – | 0.794 µM (active)
13 | COc1cc(OC)c(C(=O)CCCCN2CCC3(CC2)NC(=O)NC3=O)cc1NS(=O)(=O)c1ccc(C(F)(F)F)cc1 | -5.7% | –
14 | CCOC(=O)c1[nH]c2cc3c(cc2c1NC(=O)CN1CCc2ccccc2C1)OCO3 | – | 2.82 µM (active)
15 | CCOc1nc(N=C(N)N)nc2c(C)cccc12 | – | 0.178 µM (active)
16 | c1cncc(-c2nc(NCc3cccs3)c3ccccc3n2)c1 | – | 0.316 µM (active)
17 | CC(=O)CC(=O)Nc1ccc2ccccc2c1 | – | 2 µM (active)
18 | Cc1nc2c(C#N)c(C)[nH]n2c(=O)c1Cc1ccccc1 | -11.3% | –
19 | CC(C)(C)C(=O)OCc1cn(-c2ccc(Cl)cc2)nn1 | – | 0.708 µM (active)
20 | CCCCCCCCn1cc(C(C)=O)c(=O)[nH]c1=O | – | 15.8 µM (active)
21 | c1ccc(C2CCC(N3CCC(N4CCCCC4)CC3)CC2)cc1 (stereo not given) | -5.53% | –
22 | Cc1ccc(OCC(=O)NC2=NCCS2)cc1 | – | 8.91 µM (active)
23 | CC(=O)c1cc(CC=C(C)C)c(O)cc1O | – | 3.55 µM (active)
24 | N#C[C@H]1CN[C@H](N)N[C@@H]1N | -11.6% [at 2.29 µM] | –
25 | CC(C)(C)N1C(=O)[C@H]2[C@@H]3[C@H](O)[C@H](O)CC(=O)[C@H]3CC[C@H]2C1=O | -8.79% [at 11.4 µM] and -4.69% [at 11.4 µM] | –

Row | Compound | activity, negative = inhibition | AC50
26 | CC(C)(C)NC(=O)Cn1nnc(-c2ccccc2NC(=O)c2cnccn2)n1 | -21.1% | –
27 | CCc1ccc(-c2cc(C(F)(F)F)n3nc(C(=O)Nc4cnn(Cc5ccccc5C)c4)cc3n2)s1 | -8.63% | –
28 | C[C@H](N)C(=O)OC(C)(C)Cc1ccc(Cl)cc1 | – | 0.631 µM (active)
29 | COc1ccc(C2N=C(N)N=C(N)N2c2ccccc2OC)cc1OC (stereo not given) | 1.06% | –
30 | CCn1c(C)c(C)c2cc(C(=O)Nc3cccc(Cl)c3)ccc21 | – | 3.16 µM (active)
31 | CCOC(=O)N1CCN(C(=O)CSCc2ccc(Cl)cc2)CC1 | – | 6.31 µM (active)
32 | O=C(Nc1ccnc(-c2cccnc2)n1)c1ccccc1Cl | – | 0.398 µM (active)
33 | Cc1cc(Cl)ccc1OCC(=O)Nc1nc(N)nc(N)n1 | 2.06% [at 2.29 µM] | –
34 | Cc1noc(C)c1-c1cc(NCc2cccnc2)ncn1 | – | 1 µM (active)
35 | O=S(=O)(N/N=C/c1ccc2c(c1)OCCO2)c1ccc(Cl)cc1 | – | 11.2 µM (active)
36 | O=C(CN1CCN(S(=O)(=O)c2ccc(F)cc2)CC1)Nc1ccc(Cl)c(C(F)(F)F)c1 | -20.6% | –
37 | CCCn1cnc2c(SCc3ccc(Cl)cc3)nc(N)nc21 | – | 1.26 µM (active)
38 | COc1ccc(-n2c(C)nn(C)c2=O)cc1 | -5.51% | –
39 | Cc1ccccc1NC(=O)c1cnc(Nc2nc3ccccc3s2)nc1C | -2.33% | –
40 | Cc1onc(-c2c(Cl)cccc2Cl)c1C(=O)Nc1ccc2c(c1)OCO2 | – | 3.16 µM (active)
41 | C#C[C@]1(O)CC[C@H]2[C@H]3CCC4=Cc5oncc5C[C@]4(C)[C@@H]3CC[C@]21C | – | 12.6 µM (active)
42 | C/C(=N\Nc1ccc([N+](=O)[O-])cc1)c1cccc(N)c1 | – | 1.26 µM (active)
43 | O=C(ON=C1CCN(S(=O)(=O)c2ccccc2)CC1)c1ccccc1 | -2.38% | –
44 | COc1cccc(/C(O)=C2/C(=O)C(=O)N(c3cc(C)on3)C2c2cccs2)c1 (stereo not given) | -13.9% | –
45 | COC(=O)[C@@]1(Cc2ccc(OC)cc2)[C@H]2c3cc(C(=O)N4CCCC4)n(Cc4ccc(C(F)(F)F)nc4)c3C[C@H]2CN1C(=O)c1ccccc1 | – | inactive
46 | CC(C)C12CN3CC(C(C)C)(CN(C1)C3c1ccco1)C2=O (stereo not given) | 11% | –
47 | Cc1ccc(OCC(O)Cn2c3ccccc3c3ccccc32)cc1 (stereo not given) | – | 1.41 µM (active)
48 | CC(N)=O | -4.84% | –
49 | COc1ccc(N(CC(=O)N/N=C/c2cccs2)S(=O)(=O)c2ccc(OC)c(OC)c2)cc1 | 1.39% | –
50 | CON1C(=O)C(=O)N(OC)C2CCCCC21 (stereo not given) | 14% | –
